High-throughput results deposited in PubChem by The Scripps Research Institute Molecular Screening Center.
An excerpt weighted towards active compounds, which were near 5.7% of everything screened.
DAX1 inh-1: inhibitors of human orphan nuclear receptor DAX1 (NR0B1); inhibition, % at 6.75 µM; P51843; actives 0.99% (n = 340,000); HEK293 Gal4-DAX1 luciferase reporter, luminescence;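 active = inhibition above the mean over all tested compounds plus 3 SD, cut at about 4.2% in these data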;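 note: 0% = DAX1-transfected cells with DMSO and 100% = empty-vector control cells with DMSO; inhibition shows as a rise in luminescence from relieved DAX1 repression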
Target sequence (P51843 207-470 limits assumed): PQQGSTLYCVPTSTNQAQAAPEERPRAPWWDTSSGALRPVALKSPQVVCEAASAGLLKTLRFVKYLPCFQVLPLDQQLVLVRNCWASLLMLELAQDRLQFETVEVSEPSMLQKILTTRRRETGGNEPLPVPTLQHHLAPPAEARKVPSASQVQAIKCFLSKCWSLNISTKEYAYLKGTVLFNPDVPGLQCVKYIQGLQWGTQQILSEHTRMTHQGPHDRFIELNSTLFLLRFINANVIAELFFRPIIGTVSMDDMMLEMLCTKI
hgDAF-12 ag: agonists of H. glycines DAF-12 nuclear receptor; activation, % at 6.8 µM; HEK293 GAL4-hgDAF12 UAS-luciferase reporter, agonist luminescence; normalized to butyrate control; actives 1.8% (n = 370,000);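 active = activation above a cutoff set at the mean of all screened compounds plus 3 SD, cut at about 10% in these data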;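 note: 0% = DMSO wells and 100% = sodium butyrate wells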
DAX1 inh-2: inhibitors of DAX1 repression of SF-1 activated StAR promoter. HEK293T StAR-luciferase reporter, SF-1/DAX-1 repression relief. inhibition, % at 6.8 µM. actives 1.1% (n = 370,000);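 active = inhibition above the mean over all tested compounds plus 3 SD, cut at about 3.6% in these data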;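 note: 0% = DAX-1 cells with DMSO and 100% = cells lacking DAX-1 with DMSO; higher inhibition means more luminescence from relief of DAX-1 repression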
AHR activator: human AHR activation; AHR-responsive luciferase reporter cells, luminescence; activation, % at 5 µM; AID 2796; P35869; actives 2.5% (n = 320,000); in the data active = activation above about 47%;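 note: 0% = vehicle wells and 100% = reference agonist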
ssDAF-12 act: activates DAF-12 receptor from parasite S. stercoralis; HEK293 ssDAF-12/GRIP1 lit1-tk-luc reporter, luminescence; % of 3 µM dafachronic acid response; activation, % at 6.8 µM; actives 1% (n = 370,000);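 active = activation above the mean over all tested compounds plus 3 SD, cut at about 0.9% in these data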;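 note: 0% = DMSO-only wells and 100% = 3 µM delta7-dafachronic acid wells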
hcDAF-12 act: activators of H. contortus DAF-12 nuclear receptor; HEK293 hcDAF-12 lit1-tk-luc reporter, luminescence; 0% DMSO, 100% Δ7-dafachronic acid; activation, % at 6.8 µM; actives 1.4% (n = 370,000); AID 652067;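 active = activation above the mean of all tested compounds plus 3 SD, cut at about 5.5% in these data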;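 note: 100% = response to 3 µM Δ7-dafachronic acid high control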
* hit, by the source's call; / = not tested or not shown.

SMILES	DAX1 inh-1	hgDAF-12 ag	DAX1 inh-2	AHR activator	ssDAF-12 act	hcDAF-12 act
CN(c1ccccc1)S(=O)(=O)c1ccc(C(=O)NCC(c2ccco2)N2CCCCC2)cc1 (centres undefined)	0	-2	1	3	-2	0
CCC[C@H]1CN(c2ccc(Br)cc2)C(=O)[C@@H]1CC(=O)Nc1ccc(OC)cc1	2	2	-2	/	-2	-3
COc1ccc(CN(C(=O)c2ccco2)c2ccccc2)cc1	0	0	0	2	-1	5.9*
Nc1nc(CN2CCN(C(=O)c3ccco3)CC2)nc(Nc2cccc(Cl)c2)n1	0	-5	0	2	-1	-2
Cc1nc(NCCc2ccc(F)cc2)c2nnn(Cc3ccccc3)c2n1	1	-1	0	1	-1	1
COc1ccc(OC)c2sc(NC(=O)c3ccc(Cl)s3)nc12	0	-3	0	30	-1	-1
Clc1ccc2c(c1)-c1ccccc1C1=NCCN12	1	2	-1	/	0	2
Cc1nn(C(C)C(=O)Nc2ccc3c(c2)OCO3)c(C)c1[N+](=O)[O-] (centres undefined)	-1	-1	0	76*	0	-2
CCc1nc2ccc(C(=O)NCCOc3ccc(OC)cc3)cn2c1N(C)Cc1nccn1C	/	3	-1	/	-1	2
O=c1[nH][nH]c2cc(=O)n(-c3cccc(C(F)(F)F)c3)nc12	0	-1	0	-2	5.2*	-1
CCOc1ccc(-c2nnc(-c3ccncc3)o2)cc1	1	8	2	61*	0	2
Cc1cccc(C2=NN(c3ccccc3)[C@@H](C(=O)N3CCOC3=O)[C@@H]2c2ccccc2)c1	0	1	3.7*	/	0	1
CCCCCOc1ccc(C(C)(O)C(CN2CCOCC2)c2ccccc2)cc1 (centres undefined)	0	-1	0	1	-1	-3
CC(C)C(=O)Nc1nc(-c2ccccc2)ns1	1	6	1	42	0	3
Cc1ccc(C)n1NC(=O)c1ccccc1O	2	4	3	17	1.4*	4
O=C(c1ccc(CS(=O)Cc2ccccc2Cl)o1)N1CCN(c2ccccn2)CC1 (centres undefined)	0	-5	-2	31	-1	-1
O=C(O)c1cccc(N2C(=O)c3ccc(Oc4ccc(Cl)cc4)cc3C2=O)c1	4.6*	-3	1	1	-2	0
CCCn1c2ccccc2c2cnn(CC(=O)NCCCOC)c(=O)c21	0	-2	1	/	-1	-2
CC(=O)Nc1cccc(-c2csc(NCc3ccccc3)n2)c1	3	0	0	26	-1	0
Cc1c(C(=O)NCc2ccco2)oc2ccccc12	0	2	0	0	-1	3
O=C(CN1CCOc2ccccc21)NC1CC1	3	2	1	32	2.1*	6.5*
CCn1nc(C)c(Br)c1-c1nc(-c2ccc(C)cc2)no1	/	0	0	8	1.0*	3
Cc1cc(NC(=O)Nc2cc(Cl)sc2Cl)no1	-1	0	0	39	0	5
Cc1ccccc1NC(=O)C(=O)NCCCN1CCCC1=O	1	0	3.7*	6	0	3
CCc1ccc(NC(=O)N(C2CCC(C)CC2)C2CCN(C(C)=O)CC2)cc1 (centres undefined)	-1	-1	1	4	0	-1
SMILES	DAX1 inh-1	hgDAF-12 ag	DAX1 inh-2	AHR activator	ssDAF-12 act	hcDAF-12 act
CCOC(=O)c1c(C)nc2sc3c(=O)n(-c4ccc(C(C)=O)cc4)nnc3c2c1-c1ccc(OC)cc1	0	1	-1	5	-2	7.0*
CCOC(=O)c1ccc(NC(=O)c2cc3c(s2)CCC3)cc1	3	-1	1	16	-1	-2
CN(C)c1ccc(C(=O)NN2C(=O)c3ccccc3C2=O)cc1	0	11*	0	4	-1	0
COc1ccc(NC(=S)NC(=O)C2CCCCC2)cc1	2	4	3.8*	-1	-1	1
CCOC(=O)CC1(C)NC(C(=O)O)C(C)(C)S1 (centres undefined)	1	-1	-1	/	0	-1
NC(=S)c1ccc(OCCCc2ccccc2)cc1	3	12*	1	/	-1	2
CC(=O)Nc1ccc(-c2ccc3nnc(C)n3n2)cc1	5.1*	-3	0	-1	-2	1
COc1ccc(-n2cnc3sc(-c4ccccc4)cc3c2=O)cc1	5.0*	8	3	4	0	4
Nc1nc(SCn2nnc3ccccc3c2=O)n[nH]1	6.8*	-1	1	-1	-2	1
O=C(/C=C/c1ccccc1[N+](=O)[O-])N1CCN(C(=O)c2ccco2)CC1	1	4	0	3	-1	-1
CCS(=O)(=O)c1ncc(CO)n1CCc1ccccc1	0	0	0	0	-1	0
COc1ccc2cc3cc(C(=O)N4CCCCCC4)oc3nc2c1	-1	/	/	-7	/	/
CC(C)N(C)Cc1nnnn1CC(=O)N(C)Cc1ccc(F)cc1	0	0	0	49*	-1	0
O=C(CC1SC(=Nc2ccccc2)N(CCc2ccccn2)C1=O)Nc1ccc(F)cc1 (centres undefined)	-2	2	-1	0	-1	6.2*
Cc1noc(C)c1NC(=O)N(C)C[C@H]1Oc2ccc(NC(=O)Nc3ccc(C(F)(F)F)cc3)cc2C(=O)N([C@H](C)CO)C[C@@H]1C	3	1	0	0	-1	-1
Cn1c(O)c(N=NC(=O)CNC(=O)/C=C/c2ccccc2)c2ccccc21	0	0	0	8	-1	0
Cc1ccc2nc(-c3ccccc3)nn2c1	-4	10	4	/	1	6.5*
O=C(NNC(=O)c1ccccc1OCc1ccccc1)c1ccccc1F	1	9	0	53*	-1	2
NC(=O)c1ccccc1OCCOCCOCCOc1ccccc1C(N)=O	1	-1	1	-3	-1	-1
Cn1c(CNc2ccc(O)cc2)nc2ccccc21	1	-1	0	15	0	0
Cc1ccccc1CN(c1ccc(C(=O)NCc2ccccn2)cc1)S(C)(=O)=O	0	-4	-1	0	0	-1
COc1ccc(N=Cc2c[nH][nH]c2=O)cc1	0	-3	0	6	-1	0
Cc1cc(C)cc(Nc2ccc(C(=O)O)cc2N)c1	-3	2	0	0	-1	0
